Reference: the supplement of paper PMC4466140

B1: unnamed (peptide)
chain: MPAPPPPPPPPPGAF

What follows are binders tested against AgAbp1 (assay: SPOT peptide array binding signal intensity (averaged, normalized) (arbitrary units (background-subtracted, floor 0; scale differs between SH3 domains)); higher = stronger binding of the SH3 domain to the peptide).
How it was run: (§1)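 Four yeast species supplied the SH3 domains, which were expressed as GST fusions in E. coli BL21(DE3) and purified on glutathione Sepharose. Incubation with cellulose membranes carrying synthetic 15-mer peptides, cysteines exchanged for serines, ran overnight at 4°C at 10 μg/ml in TBS-based blocking buffer. Binding signal is reported as normalized, background-subtracted spot intensity averaged over replicates, in arbitrary units not shared between domains.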
For B1, the “SPOT peptide array binding signal intensity” value was ≤ 0.

What follows are binders tested against AgBbc1 in the same assay as above.
How it was run: as §1
With B1 the “SPOT peptide array binding signal intensity” value was 3.81e-06.

Each binder was assayed against AgBem1-D1 in the same assay as above.
How it was run: as §1
For B1, the “SPOT peptide array binding signal intensity” value was ≤ 0.

Each binder was assayed against AgBzz1-D1 in the same assay as above.
How it was run: as §1
B1 was tested, and the “SPOT peptide array binding signal intensity” value was ≤ 0.

What follows are binders tested against AgBzz1-D2 in the same assay as above.
How it was run: as §1
B1 was tested, and the “SPOT peptide array binding signal intensity” value was 19.5.

These binders were tested against AgCyk3 in the same assay as above.
How it was run: as §1
With B1 the “SPOT peptide array binding signal intensity” value was ≤ 0.

These binders were tested against AgFus1 in the same assay as above.
How it was run: as §1
With B1 the “SPOT peptide array binding signal intensity” value was ≤ 0.

What follows are binders tested against AgHof1 in the same assay as above.
How it was run: as §1
B1 was tested, and the “SPOT peptide array binding signal intensity” value was 51.2.

These binders were tested against AgHse1 in the same assay as above.
How it was run: as §1
For B1, the “SPOT peptide array binding signal intensity” value was ≤ 0.

Each binder was assayed against AgLsb1 in the same assay as above.
How it was run: as §1
B1 was tested, and the “SPOT peptide array binding signal intensity” value was ≤ 0.

The binders below were run against AgLsb4 in the same assay as above.
How it was run: as §1
In the case of B1, the “SPOT peptide array binding signal intensity” value is reported as ≤ 0.

These binders were tested against AgMyo5 in the same assay as above.
How it was run: as §1
B1 was tested, and the “SPOT peptide array binding signal intensity” value was 822.

Each binder was assayed against AgNbp2 in the same assay as above.
How it was run: as §1
For B1, the “SPOT peptide array binding signal intensity” value was ≤ 0.

Each binder was assayed against AgRvs167 in the same assay as above.
How it was run: as §1
B1 was tested, and the “SPOT peptide array binding signal intensity” value was ≤ 0.

What follows are binders tested against AgSho1 in the same assay as above.
How it was run: as §1
With B1 the “SPOT peptide array binding signal intensity” value was ≤ 0.

Each binder was assayed against AgSla1-D1-D2 in the same assay as above.
How it was run: as §1
With B1 the “SPOT peptide array binding signal intensity” value was ≤ 0.

What follows are binders tested against AgSla1-D3 in the same assay as above.
How it was run: as §1
B1 was tested, and the “SPOT peptide array binding signal intensity” value was 0.5.

What follows are binders tested against CaAbp1-D1 in the same assay as above.
How it was run: as §1
For B1, the “SPOT peptide array binding signal intensity” value was 18.5.

What follows are binders tested against CaAbp1-D2 in the same assay as above.
How it was run: as §1
For B1, the “SPOT peptide array binding signal intensity” value was ≤ 0.

What follows are binders tested against CaBbc1 in the same assay as above.
How it was run: as §1
In the case of B1, the “SPOT peptide array binding signal intensity” value is reported as 0.25.

Each binder was assayed against CaBem1-D1 in the same assay as above.
How it was run: as §1
In the case of B1, the “SPOT peptide array binding signal intensity” value is reported as 40.

These binders were tested against CaBzz1-D1 in the same assay as above.
How it was run: as §1
In the case of B1, the “SPOT peptide array binding signal intensity” value is reported as 970.

The binders below were run against CaBzz1-D2 in the same assay as above.
How it was run: as §1
In the case of B1, the “SPOT peptide array binding signal intensity” value is reported as 69.1.

What follows are binders tested against CaCyk3 in the same assay as above.
How it was run: as §1
In the case of B1, the “SPOT peptide array binding signal intensity” value is reported as ≤ 0.

These binders were tested against CaFus1 in the same assay as above.
How it was run: as §1
With B1 the “SPOT peptide array binding signal intensity” value was 33.

Each binder was assayed against CaHof1 in the same assay as above.
How it was run: as §1
With B1 the “SPOT peptide array binding signal intensity” value was ≤ 0.

These binders were tested against CaHse1 in the same assay as above.
How it was run: as §1
B1 was tested, and the “SPOT peptide array binding signal intensity” value was 4.62.

The binders below were run against CaLsb1 in the same assay as above.
How it was run: as §1
For B1, the “SPOT peptide array binding signal intensity” value was ≤ 0.

What follows are binders tested against CaLsb4 in the same assay as above.
How it was run: as §1
In the case of B1, the “SPOT peptide array binding signal intensity” value is reported as ≤ 0.

The binders below were run against CaMyo5 in the same assay as above.
How it was run: as §1
With B1 the “SPOT peptide array binding signal intensity” value was 66.

Each binder was assayed against CaNbp2 in the same assay as above.
How it was run: as §1
In the case of B1, the “SPOT peptide array binding signal intensity” value is reported as 29.

These binders were tested against CaRvs167 in the same assay as above.
How it was run: as §1
With B1 the “SPOT peptide array binding signal intensity” value was ≤ 0.

These binders were tested against CaRvs167-3 in the same assay as above.
How it was run: as §1
B1 was tested, and the “SPOT peptide array binding signal intensity” value was 2.75.

These binders were tested against CaSho1 in the same assay as above.
How it was run: as §1
With B1 the “SPOT peptide array binding signal intensity” value was 13.8.

The binders below were run against CaSla1-D1-D2 in the same assay as above.
How it was run: as §1
B1 was tested, and the “SPOT peptide array binding signal intensity” value was ≤ 0.

What follows are binders tested against CaSla1-D3 in the same assay as above.
How it was run: as §1
In the case of B1, the “SPOT peptide array binding signal intensity” value is reported as ≤ 0.

What follows are binders tested against ScAbp1 in the same assay as above.
How it was run: as §1
With B1 the “SPOT peptide array binding signal intensity” value was ≤ 0.

The binders below were run against ScBbc1 in the same assay as above.
How it was run: as §1
In the case of B1, the “SPOT peptide array binding signal intensity” value is reported as ≤ 0.

What follows are binders tested against ScBem1-D1 in the same assay as above.
How it was run: as §1
In the case of B1, the “SPOT peptide array binding signal intensity” value is reported as ≤ 0.

Each binder was assayed against ScBzz1-D1 in the same assay as above.
How it was run: as §1
For B1, the “SPOT peptide array binding signal intensity” value was 27.5.

What follows are binders tested against ScBzz1-D2 in the same assay as above.
How it was run: as §1
For B1, the “SPOT peptide array binding signal intensity” value was ≤ 0.

The binders below were run against ScCyk3 in the same assay as above.
How it was run: as §1
With B1 the “SPOT peptide array binding signal intensity” value was ≤ 0.

The binders below were run against ScFus1 in the same assay as above.
How it was run: as §1
With B1 the “SPOT peptide array binding signal intensity” value was ≤ 0.

The binders below were run against ScHof1 in the same assay as above.
How it was run: as §1
B1 was tested, and the “SPOT peptide array binding signal intensity” value was ≤ 0.

The binders below were run against ScHse1 in the same assay as above.
How it was run: as §1
In the case of B1, the “SPOT peptide array binding signal intensity” value is reported as 4.25.

What follows are binders tested against ScLsb1 in the same assay as above.
How it was run: as §1
B1 was tested, and the “SPOT peptide array binding signal intensity” value was ≤ 0.

These binders were tested against ScLsb2 in the same assay as above.
How it was run: as §1
In the case of B1, the “SPOT peptide array binding signal intensity” value is reported as ≤ 0.

What follows are binders tested against ScLsb3 in the same assay as above.
How it was run: as §1
In the case of B1, the “SPOT peptide array binding signal intensity” value is reported as ≤ 0.

The binders below were run against ScLsb4 in the same assay as above.
How it was run: as §1
In the case of B1, the “SPOT peptide array binding signal intensity” value is reported as ≤ 0.

The binders below were run against ScMyo3 in the same assay as above.
How it was run: as §1
B1 was tested, and the “SPOT peptide array binding signal intensity” value was 1010.

These binders were tested against ScMyo5 in the same assay as above.
How it was run: as §1
B1 was tested, and the “SPOT peptide array binding signal intensity” value was 634.

Each binder was assayed against ScNbp2 in the same assay as above.
How it was run: as §1
With B1 the “SPOT peptide array binding signal intensity” value was ≤ 0.

The binders below were run against ScPex13 in the same assay as above.
How it was run: as §1
With B1 the “SPOT peptide array binding signal intensity” value was 71.9.

What follows are binders tested against ScRvs167 in the same assay as above.
How it was run: as §1
For B1, the “SPOT peptide array binding signal intensity” value was ≤ 0.

Each binder was assayed against ScSho1 in the same assay as above.
How it was run: as §1
In the case of B1, the “SPOT peptide array binding signal intensity” value is reported as 5.75.

What follows are binders tested against ScSla1-D1-D2 in the same assay as above.
How it was run: as §1
B1 was tested, and the “SPOT peptide array binding signal intensity” value was ≤ 0.

What follows are binders tested against ScSla1-D3 in the same assay as above.
How it was run: as §1
With B1 the “SPOT peptide array binding signal intensity” value was 0.125.

Each binder was assayed against SpAbp1-D1 in the same assay as above.
How it was run: as §1
B1 was tested, and the “SPOT peptide array binding signal intensity” value was 7.

Each binder was assayed against SpBbc1 in the same assay as above.
How it was run: as §1
B1 was tested, and the “SPOT peptide array binding signal intensity” value was ≤ 0.

These binders were tested against SpBzz1-D1 in the same assay as above.
How it was run: as §1
With B1 the “SPOT peptide array binding signal intensity” value was 1360.

Each binder was assayed against SpBzz1-D2 in the same assay as above.
How it was run: as §1
In the case of B1, the “SPOT peptide array binding signal intensity” value is reported as 5.62.

The binders below were run against SpCyk3 in the same assay as above.
How it was run: as §1
B1 was tested, and the “SPOT peptide array binding signal intensity” value was ≤ 0.

These binders were tested against SpHof1 in the same assay as above.
How it was run: as §1
With B1 the “SPOT peptide array binding signal intensity” value was 0.5.

Each binder was assayed against SpHof1-2 in the same assay as above.
How it was run: as §1
For B1, the “SPOT peptide array binding signal intensity” value was 7.75.

What follows are binders tested against SpHof1-3 in the same assay as above.
How it was run: as §1
With B1 the “SPOT peptide array binding signal intensity” value was 4.25.

The binders below were run against SpHse1 in the same assay as above.
How it was run: as §1
For B1, the “SPOT peptide array binding signal intensity” value was 17.5.

Each binder was assayed against SpLsb1 in the same assay as above.
How it was run: as §1
In the case of B1, the “SPOT peptide array binding signal intensity” value is reported as ≤ 0.

The binders below were run against SpLsb4 in the same assay as above.
How it was run: as §1
With B1 the “SPOT peptide array binding signal intensity” value was ≤ 0.

The binders below were run against SpMyo1 in the same assay as above.
How it was run: as §1
In the case of B1, the “SPOT peptide array binding signal intensity” value is reported as 521.

These binders were tested against SpNbp2 in the same assay as above.
How it was run: as §1
With B1 the “SPOT peptide array binding signal intensity” value was ≤ 0.

The binders below were run against SpPex13 in the same assay as above.
How it was run: as §1
B1 was tested, and the “SPOT peptide array binding signal intensity” value was ≤ 0.

These binders were tested against SpRvs167 in the same assay as above.
How it was run: as §1
With B1 the “SPOT peptide array binding signal intensity” value was 43.4.

These binders were tested against SpSla1-D1-D2 in the same assay as above.
How it was run: as §1
For B1, the “SPOT peptide array binding signal intensity” value was ≤ 0.

What follows are binders tested against SpSla1-D3 in the same assay as above.
How it was run: as §1
B1 was tested, and the “SPOT peptide array binding signal intensity” value was ≤ 0.
